High-throughput results (PubChem)
This is a sample that favours compounds with a hit; in the whole collection about 10% have one here.
GLS inh: blocks human kidney-isoform glutaminase activity; O94925; GLS enzymatic activity, qHTS titration; Potency, µM (titrated, usually from 45.5 µM), hits mostly inhibitors; 410,000 tested, 0.21% active
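Glutamate formation by hKGA was monitored fluorometrically using coupled glutamate oxidase, HRP and Amplex Red. Substrate was added as 1 mM L-glutamine solution; incubation was 30 min at RT after an initial read.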
BAZ2B block: blocks human BAZ2B. Q9UIF8. AlphaScreen BAZ2B-H3K14Ac peptide displacement. Potency, µM (series often up to 114 µM), actives largely listed as inhibitors. 360,000 tested, 4.4% active; also: nearly all actives have a fitted effect of over 60% in size
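Protein-peptide AlphaScreen: BAZ2B 50 nM, b-H3K14Ac 50 nM, 1x PBS pH 7.4 + 0.01% Tween-20. Preincubation 30 min RT; cpd 30 min RT (top 110 uM); beads 20 min RT, light-protected.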
HP1b chromo inh: inhibitors of HP1-beta chromodomain binding to methylated histone tails; Potency, µM (titrated, usually from 114 µM), most hits filed as inhibitors; P83916; 390,000 tested, 0.56% active; AlphaScreen HP1-beta / biotin-H3K9me3 peptide binding; also: nearly all actives have a fitted effect of over 70% in size
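Compound inhibition of the preformed complex between 50 nM HP1-beta and 50 nM biotinylated H3K9me3 peptide was read by AlphaScreen. Buffer was PBS pH 7.4 with 0.01% Tween-20. Incubations ran 30 min at room temperature, with 10 ug/mL donor/acceptor beads.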
G9a block: G9a (human) methyltransferase inhibition; Q96KQ7; G9a H3K9 monomethylation, AlphaScreen, 2 h; Potency, µM (highest dose often 102 µM), hits mostly inhibitors; 350,000 tested, 8.8% active; AID 504332; also: nearly all actives have a fitted effect of over 75% in size
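G9a (20 nM) was preincubated 15 min with compound, then reacted 2 h at room temperature with 500 nM biotin-H3K9 peptide and 20 µM SAM. Monomethyl-H3K9 detected by AlphaScreen using anti-H3K9me1 antibody.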
JMJD2A Tudor: inhibitors of human JMJD2A Tudor domain. O75164. Potency, µM (titrated, usually from 114 µM), hits mostly inhibitors. AID 504339. 390,000 tested, 4.4% active. AlphaScreen JMJD2A-Tudor / H3K4me3 peptide binding; also: nearly all actives have a fitted effect of over 50% in size
Each line names hits and unclear results; the compound was inactive in the other large screens. Calls follow the shape of the dose curve; as a rule, active = well fitted curve in the direction sought with a large enough effect; inconclusive = small, poorly fitted or top-dose-only effect, or another doubt; inactive = no such curve, though single readings can be large; an effect the other way counts as inactive or inconclusive.

CC(C)CCN(C(=O)COc1ccc(C#N)cc1)c1c(N)n(Cc2ccccc2)c(=O)[nH]c1=O	none (no result: GLS inh, HP1b chromo inh, JMJD2A Tudor)
COc1cc(C(=O)Nc2ccc(S(=O)(=O)N3CCCCC3)cc2)ccc1OCC(=O)N1CCOCC1	none (no result: BAZ2B block, G9a block)
CC1CN(C(=O)COc2coc(CN3CCc4ccccc4C3)cc2=O)CC(C)O1 (centres undefined)	GLS inh inconclusive, G9a block 45µM
CCc1nnc(N/N=C/c2ccccc2F)n1N	GLS inh inconclusive, BAZ2B block inconclusive, G9a block inconclusive
Nc1ncnc2c1ncn2[C@@H]1O[C@H](COP(=O)(O)OP(=O)(O)OC[C@H]2OC(O)[C@H](O)[C@@H]2O)[C@@H](O)[C@H]1O (some centres undefined)	none (no result: GLS inh, BAZ2B block, HP1b chromo inh, JMJD2A Tudor)
COc1cc(C(=O)N=c2sc3ccccc3n2C)cc(OC)c1OC	JMJD2A Tudor 50.1µM
COc1ccc(C(=O)/C(=C/O)N=Nc2ccc(F)cc2)cc1	BAZ2B block 31.6µM, G9a block inconclusive, JMJD2A Tudor 56.2µM
CC(C)c1ccccc1NC(=O)COC(=O)c1cccnc1	none
CCN(CC)CCN1C(=O)c2oc3ccccc3c(=O)c2C1c1cccc(Br)c1 (centres undefined)	G9a block 50.1µM
Cc1cc(/C=N/n2cnnc2)c(C)n1-c1ccc(OCc2ccc(Cl)cc2Cl)cc1	BAZ2B block 39.8µM, HP1b chromo inh inconclusive, JMJD2A Tudor 56.2µM
Cc1onc(-c2c(F)cccc2Cl)c1C(=O)Nc1cc2cc([N+](=O)[O-])ccc2oc1=O	none (no result: BAZ2B block, HP1b chromo inh, G9a block, JMJD2A Tudor)
CCCCOc1cccc(C(=O)N(Cc2ccccc2)C2CCS(=O)(=O)C2)c1 (centres undefined)	none
COc1cc(C(=O)NCC(=O)N/N=C/c2ccc(-c3ccc([N+](=O)[O-])cc3)o2)cc(OC)c1OC	G9a block 45µM
CC(=O)NCc1ccc(C(=O)COC(=O)COc2ccccc2)s1	G9a block 20µM
CCn1c(SCC(=O)Nc2ccc(OC)c(OC)c2)nc2c(c1=O)SCC2	none (no result: G9a block)
Cc1[nH]c2ccccc2c1C(c1ccncc1)N1CCCCC1 (centres undefined)	BAZ2B block inconclusive, G9a block 35µM
Cc1ccc([C@H]2Nc3ccc(S(=O)(=O)Nc4cccc(Cl)c4C)cc3[C@H]3C=CC[C@H]32)cc1	BAZ2B block inconclusive, G9a block 14.1µM, JMJD2A Tudor inconclusive
COc1c(Cl)cccc1-c1cn2ccc(C)cc2n1	G9a block inconclusive
O=C(c1ccco1)N1CCN(C(=O)c2ccc(CS(=O)c3ccc(Br)cc3)o2)CC1 (centres undefined)	none (no result: BAZ2B block, HP1b chromo inh, G9a block, JMJD2A Tudor)
CCc1nnc(NS(=O)(=O)c2ccc(NCc3cc(Br)ccc3O)cc2)s1	none (no result: G9a block)
Cc1ccc(-n2ncc(C(=O)NCCCN3CCCCC3)c2C2CCN(C(=O)OC(C)(C)C)CC2)cc1	none
CCN(CC)c1nn2c(=O)c(C(=O)NCCc3ccc(C)cc3)cnc2s1	none
O=C1Nc2ccccc2C(=O)N2C[C@@H](O)C[C@H]12	none
CC1CCN(CC(=O)Nc2ccc(S(=O)(=O)N3CCCCC3)cc2)CC1	none (no result: G9a block)
COc1ccc(N2CCN(CC(O)COc3ccc(F)cc3)CC2)cc1 (centres undefined)	BAZ2B block inconclusive, G9a block 15.8µM, JMJD2A Tudor inconclusive
COc1ccc(NC(=O)C(NS(=O)(=O)c2ccc3c(c2)CCCN3C(C)=O)C(C)C)c(OC)c1 (centres undefined)	BAZ2B block 56µM, G9a block inconclusive
COc1ccc(-n2c(SC)nc3sc4c(c3c2=O)CCN(C)C4)cc1	G9a block inconclusive
Fc1cccc(Cl)c1-c1nnc2ccc3ccccc3n12	G9a block 32µM (no result: BAZ2B block)
CC(C)CNC(=O)COC(=O)c1c2c(nc3ccccc13)CCC2	BAZ2B block 56µM, G9a block inconclusive
COc1ccc(OC)c(C2c3c(oc4ccccc4c3=O)C(=O)N2CCCN(C)C)c1 (centres undefined)	G9a block inconclusive
Cc1ccc(/C=C2\SC(=S)N(Cc3ccccc3)C2=O)o1	GLS inh inconclusive, BAZ2B block inconclusive, G9a block inconclusive, JMJD2A Tudor 14µM
CC(C)Oc1ccc(OCCn2c(=S)[nH]c3c(N)ncnc32)cc1	HP1b chromo inh inconclusive, G9a block 2.51µM, JMJD2A Tudor 5.62µM
Cc1ccc(C(C)C)c(OCCNS(C)(=O)=O)c1	none
O=C(O)c1ccc(N=NN2CCCC2)cc1	G9a block 35.5µM
Cc1ccc(C(=O)c2coc3c2C(=O)C(=O)c2ccccc2-3)cc1	BAZ2B block inconclusive, G9a block 39.8µM, JMJD2A Tudor inconclusive
COc1cccc(C(NC(C)=O)c2nc(-c3csc4ccccc34)cs2)c1 (centres undefined)	none (no result: BAZ2B block, HP1b chromo inh, G9a block, JMJD2A Tudor)
Cc1ccc(NS(=O)(=O)c2cc3c(cc2Cl)CCC(=O)N3)cc1Cl	none (no result: GLS inh, BAZ2B block, HP1b chromo inh, G9a block)
COc1ccccc1OCCNc1nc2c(c(=O)n(C)c(=O)n2C)n1C	JMJD2A Tudor 22.4µM
CS(=O)(=O)Nc1ccc(C2=NN(S(C)(=O)=O)C(c3ccc4c(c3)OCO4)C2)cc1 (centres undefined)	none
COc1ccc(C(=O)NC2CCCCCCC2)cc1OC	none (no result: BAZ2B block, G9a block)
Cc1ccc(NC(CC(=O)c2ccccc2)c2ccc(F)cc2)cc1 (centres undefined)	BAZ2B block inconclusive, JMJD2A Tudor inconclusive
CCc1ccc(Nc2n[n+](-c3ccccc3)c(-c3ccc(N(CC)CC)cc3)s2)cc1	BAZ2B block 40µM, HP1b chromo inh inconclusive, G9a block 13µM, JMJD2A Tudor 40µM
Nc1ccccc1Sc1c[nH]c2ccccc12	BAZ2B block inconclusive, G9a block 44.7µM, JMJD2A Tudor inconclusive
Cn1c(CCc2ccccc2)n[nH]c1=S	G9a block inconclusive, JMJD2A Tudor 28µM
FC(F)Oc1ccc(/C=N/N2CCCCC2)c(OC(F)F)c1	BAZ2B block inconclusive, G9a block 56µM (no result: GLS inh, HP1b chromo inh, JMJD2A Tudor)
CCOc1ccccc1NC(=O)C1CCCN(c2ncnc3onc(-c4ccc(F)cc4)c23)C1 (centres undefined)	none
N#Cc1c(NC(=O)CSc2ncccn2)oc(-c2ccccc2)c1-c1ccccc1	none (no result: BAZ2B block, G9a block)
CCOc1cc(C#N)c(NC(=O)Cn2nnc(-c3ccc(C)cc3)n2)cc1OCC	none
CC(C)OCCCNC(=O)C(NS(=O)(=O)c1ccc2c(c1)c(=O)n(C)c(=O)n2C)c1ccccc1 (centres undefined)	G9a block 14.1µM (no result: GLS inh, HP1b chromo inh, JMJD2A Tudor)
CC(C)(C)S(=O)(=O)c1cnc(-c2ccccn2)nc1N	BAZ2B block 79µM, JMJD2A Tudor inconclusive (no result: G9a block)
Cc1ccnc(SCC(=O)c2ccc(Br)cc2)c1C#N	G9a block 50µM, JMJD2A Tudor inconclusive
N#CC(=C(\N)Sc1ccccc1N)/C(C#N)=C(/N)Sc1ccccc1N	G9a block 32µM (no result: GLS inh, BAZ2B block, HP1b chromo inh, JMJD2A Tudor)
Cc1ccc(C(=O)c2cn(Cc3ccccc3)c3cc4c(cc3c2=O)OCCO4)cc1	none
CN(C)CCNC(=O)/C(=C/c1ccc(-c2ccc(Cl)cc2)o1)NC(=O)c1ccccc1	G9a block inconclusive
